The values that follow come from PubChem BioAssay (NCATS).

Inconclusive results are not listed. Values without a mark were called inactive. Activity calls are given as the source filed them. Unless noted, calls follow the shape of the full dose curve.
% is scaled to controls: 0 for no effect and ±100 for the full control effect; potency is read from the fitted curve at half-maximal effect.

System in the first test: not listed separately
Kind of test: qHTS for Inhibitors of the Functional Ribonucleoprotein Complex (vRNP) of Lymphocytic Choriomeningitis Arenaviruses (LCMV): Viability assay - alamar blue signal for LCMV Primary Screen (AID 1347085; calls by dose curve; tested in HEK293 reporter line; also: nearly all actives have a fitted effect of over 80% in size). To be noted: alamar blue viability counter-screen, LCMV vRNP screen cells; series mostly up to 57.5 µM; activity change, negative = lower viability: at the top concentration.
As for `COc1ccc(-c2ccc3c(N4CCOC[C@H]4C)nc(N4CCOC[C@H]4C)nc3n2)cc1CO`, the Potency is 0.0306 µM (active).
Take `CS(=O)(=O)c1cccc(CNc2nc(Nc3ccc4c(c3)CCC(=O)N4)ncc2C(F)(F)F)c1`: the “activity change, negative = lower viability” value was -13.1%.
Consider `CC(C)CCCC(C)CCCC(C)CCCCC(C)CCCC(C)CCCC(C)C` (stereo not drawn), for which the “activity change, negative = lower viability” value is 0.855%.
On to `CCOC(=O)c1cccnc1`, for which the “activity change, negative = lower viability” value is -1.08%.
The same measure, in the same setting: the figure for `Cn1c2cc(S(C)=O)sc2c2cnn(Cc3cccc(N)c3)c(=O)c21` (stereo not drawn) is 4.52%; for `N[C@H]1C(O)O[C@H](CO)[C@@H](O)[C@@H]1O` (stereo partly drawn) it is 8.75%; for `Nc1nc2c(ncn2CCC(CO)CO)c(=O)[nH]1` it is -9.3%.
Turning to `CCC[C@H](NC(=O)C(C#N)=Cc1cccc(Br)n1)c1ccccc1`, the “activity change, negative = lower viability” value is -15.4%.
In the case of `O=C1[C@H](Cc2ccc(O)cc2)N2C(=O)CCN(C(=O)NCc3ccccc3)[C@H]2CN1Cc1cccc2ccccc12`, the Potency is 24.3 µM (active).
Same read-out and setting: the entry for `CC1=C(/C=C/C(C)=C/C=C/C(C)=C/C(=O)O)C(C)(C)CCC1` is “inactive”.
For `CC(=O)Nc1ccc(O)cc1`, the Potency result was “inactive”.
Turning to `Cc1cccc(-c2nn(C(=S)Nc3ccccc3)cc2-c2ccnc3ccccc23)n1`, the “activity change, negative = lower viability” value is -0.448%.
Same read-out and setting: the figure for `O=C(O)c1ccccc1O` is -1.01%.
Take `COc1ccc(CC2SC(=O)NC2=O)cc1C(=O)NCc1ccc(C(F)(F)F)cc1` (stereo not drawn): the Potency was 38.5 µM (active).
Turning to `Cc1cc(SCc2sc(-c3ccc(C(F)(F)F)cc3)nc2C)ccc1OCC(=O)O`, the “activity change, negative = lower viability” value was -3.79%.
Same read-out and setting: the figure for `Nc1ccc(S(=O)(=O)Nc2ccccc2)cc1` is 2.74%; for `O=C(Nc1cccc(C2=NCCN2)c1)Nc1cccc(C2=NCCN2)c1` it is -7.44% [at 24.7 µM].
On to `CCc1c(C)[nH]c2c1C(=O)C(CN1CCOCC1)CC2` (stereo not drawn), for which the Potency entry was “inactive”.
Turning to `COc1cc2ncnc(-n3nc(-c4ccccn4)nc3N)c2cc1OC`, the Potency was 7.69 µM (active).
Consider `CCN(CC)CCc1nc(-c2ccccc2)no1`, for which the “activity change, negative = lower viability” value is 13.1%.
For `O=C1C=CC[C@@H]2[C@H]3CCCN4CCC[C@@H](CN12)[C@@H]34`, the Potency result is “inactive”.
Regarding `C=CCNC(N)=S`, the “activity change, negative = lower viability” value is -0.761%.
For the compound `C[C@@H]1CN(c2c(F)c(N)c3c(=O)c(C(=O)O)cn(C4CC4)c3c2F)C[C@H](C)N1`, the Potency result is “inactive”.
Turning to `NC(=O)c1ccc(-c2nc(-c3ccc4c(c3)OCO4)c(-c3ccccn3)[nH]2)cc1`, the “activity change, negative = lower viability” value is 2.11%.
The same measure, in the same setting: the figure for `NC(=O)c1ccc(I)c([N+](=O)[O-])c1` is -17.2%; for `O=C(C=Cc1ccc(/C=C/C(=O)Nc2ccc(C3=NCCN3)cc2)cc1)Nc1ccc(C2=NCCN2)cc1` it is 21.5%; for `O=C(O)c1ccc2c(c1)nc(Nc1cccc(Cl)c1)c1ccncc12` it is -3.15%.
On to `CC(C)(C)NCC(O)c1ccc(O)c(CO)c1` (stereo not drawn), for which the Potency result was “inactive”.
With `NCCO`, the “activity change, negative = lower viability” value is 8.84% [at 115 µM].
The same measure, in the same setting: the figure for `Cc1c(C)c2c(c(C)c1OC(=O)c1cccnc1)CC[C@@](C)(CCC[C@H](C)CCC[C@H](C)CCCC(C)C)O2` is -0.731%.
Take `CC(C)(C)C(=O)Oc1ccc2c(c1)nc(NC(=O)c1cccc([N+](=O)[O-])c1)n2CCCO`: the “activity change, negative = lower viability” value was -0.923%.
Still for that read-out and setting: the figure for `Cc1cc(-c2ccccc2)nnc1NCCN1CCOCC1` is 1.81%.
Take `O=C(NC1CCNCC1)c1[nH]ncc1NC(=O)c1c(Cl)cccc1Cl`: the Potency was 0.968 µM (active).
As to `OC[C@H](Cc1ccccc1)Nc1nc(Oc2ccc3c(c2)CCC3)nc2c1ncn2Cc1ccc(-c2ccccc2)cc1`, the “activity change, negative = lower viability” value was 4.24%.
Same read-out and setting: the figure for `CN(C)c1ccc(N=NS(=O)(=O)O)cc1` is 21.2% [at 115 µM]; for `C[C@H](CN1CCCC1)C(=O)c1ccc(C(F)(F)F)cc1` it is 0.145%.
The same measure, in the same setting: the figure for `CCOC(=O)[C@@H](N)CCC(=O)N[C@@H](CSCc1ccccc1)C(=O)N[C@@H](C(=O)OCC)c1ccccc1` is -4.47%.
Turning to `Cc1c(CN2CCN(C(=O)C(C)C)CC2)sc2c(N3CCOCC3)nc(-c3cnc(N)nc3)nc12`, the Potency was 0.273 µM (active).
For the compound `O=C(O)c1ccc2cc(-c3ccc(O)c(C45CC6CC(CC(C6)C4)C5)c3)ccc2c1`, the “activity change, negative = lower viability” value is 2.92%.

The target in another test is Nucleoprotein (Lymphocytic choriomeningitis virus (strain Armstrong)) (UniProt P09992). Kind of test: qHTS for Inhibitors of the Functional Ribonucleoprotein Complex (vRNP) of Lymphocytic Choriomeningitis Arenaviruses (LCMV): LCMV Primary Screen - GLuc reporter signal (AID 1347086). Also: nearly all actives have a fitted effect of over 70% in size. Particulars: LCMV minigenome vRNP cell assay, Gaussia luciferase reporter; series mostly up to 57.5 µM; activity change, negative = inhibition: at the top concentration.
Nucleoprotein (Lymphocytic choriomeningitis virus (strain Armstrong)), sequence (P09992 whole entry, looked up): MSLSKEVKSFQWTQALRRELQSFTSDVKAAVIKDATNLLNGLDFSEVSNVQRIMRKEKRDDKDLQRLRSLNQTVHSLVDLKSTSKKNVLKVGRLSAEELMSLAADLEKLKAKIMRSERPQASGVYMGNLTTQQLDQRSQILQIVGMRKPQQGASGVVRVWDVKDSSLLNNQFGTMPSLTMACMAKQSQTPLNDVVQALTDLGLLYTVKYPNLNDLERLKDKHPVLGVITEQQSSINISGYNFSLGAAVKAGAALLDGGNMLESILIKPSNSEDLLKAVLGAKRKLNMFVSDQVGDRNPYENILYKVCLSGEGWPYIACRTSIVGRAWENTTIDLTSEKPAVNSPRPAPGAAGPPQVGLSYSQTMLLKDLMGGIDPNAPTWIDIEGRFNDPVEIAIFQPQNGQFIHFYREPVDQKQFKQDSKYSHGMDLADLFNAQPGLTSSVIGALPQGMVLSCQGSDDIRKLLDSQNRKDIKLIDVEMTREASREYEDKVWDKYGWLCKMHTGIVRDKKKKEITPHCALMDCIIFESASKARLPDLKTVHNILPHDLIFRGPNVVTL
Regarding `COc1ccc(-c2ccc3c(N4CCOC[C@H]4C)nc(N4CCOC[C@H]4C)nc3n2)cc1CO`, the Potency is 0.0306 µM (active).
In the case of `CS(=O)(=O)c1cccc(CNc2nc(Nc3ccc4c(c3)CCC(=O)N4)ncc2C(F)(F)F)c1`, the “activity change, negative = inhibition” value was 3.38%.
The same measure, in the same setting: the figure for `CC(C)CCCC(C)CCCC(C)CCCCC(C)CCCC(C)CCCC(C)C` (stereo not drawn) is -1.85%; for `CCOC(=O)c1cccnc1` it is 46%; for `Cn1c2cc(S(C)=O)sc2c2cnn(Cc3cccc(N)c3)c(=O)c21` (stereo not drawn) it is -9.24%.
In the case of `N[C@H]1C(O)O[C@H](CO)[C@@H](O)[C@@H]1O` (stereo partly drawn), the “activity change, negative = inhibition” value was 1.27%.
On the same count and under the same terms, the figure for `Nc1nc2c(ncn2CCC(CO)CO)c(=O)[nH]1` is -1.71%; for `CCC[C@H](NC(=O)C(C#N)=Cc1cccc(Br)n1)c1ccccc1` it is -7.76%.
Consider `O=C1[C@H](Cc2ccc(O)cc2)N2C(=O)CCN(C(=O)NCc3ccccc3)[C@H]2CN1Cc1cccc2ccccc12`, for which the Potency was 19.3 µM (active).
On the same count and under the same terms, the entry for `CC1=C(/C=C/C(C)=C/C=C/C(C)=C/C(=O)O)C(C)(C)CCC1` is “inactive”.
Regarding `CC(=O)Nc1ccc(O)cc1`, the Potency entry was “inactive”.
Take `Cc1cccc(-c2nn(C(=S)Nc3ccccc3)cc2-c2ccnc3ccccc23)n1`: the “activity change, negative = inhibition” value was 38%.
Take `O=C(O)c1ccccc1O`: the “activity change, negative = inhibition” value was -0.114%.
As to `COc1ccc(CC2SC(=O)NC2=O)cc1C(=O)NCc1ccc(C(F)(F)F)cc1` (stereo not drawn), the “activity change, negative = inhibition” value is -25.4%.
The same measure, in the same setting: the figure for `Cc1cc(SCc2sc(-c3ccc(C(F)(F)F)cc3)nc2C)ccc1OCC(=O)O` is -3.93%.
The same measure, in the same setting: the figure for `Nc1ccc(S(=O)(=O)Nc2ccccc2)cc1` is 3.36%.
On the same count and under the same terms, the figure for `O=C(Nc1cccc(C2=NCCN2)c1)Nc1cccc(C2=NCCN2)c1` is -11.6% [at 24.7 µM].
Consider `CCc1c(C)[nH]c2c1C(=O)C(CN1CCOCC1)CC2` (stereo not drawn), for which the Potency entry was “inactive”.
On the same count and under the same terms, the figure for `COc1cc2ncnc(-n3nc(-c4ccccn4)nc3N)c2cc1OC` is 2.43 µM (active).
In the case of `CCN(CC)CCc1nc(-c2ccccc2)no1`, the “activity change, negative = inhibition” value was 24.3%.
Take `O=C1C=CC[C@@H]2[C@H]3CCCN4CCC[C@@H](CN12)[C@@H]34`: the Potency result was “inactive”.
For the compound `C=CCNC(N)=S`, the “activity change, negative = inhibition” value is 0.553%.
For the compound `C[C@@H]1CN(c2c(F)c(N)c3c(=O)c(C(=O)O)cn(C4CC4)c3c2F)C[C@H](C)N1`, the Potency entry was “inactive”.
For the compound `NC(=O)c1ccc(-c2nc(-c3ccc4c(c3)OCO4)c(-c3ccccn3)[nH]2)cc1`, the “activity change, negative = inhibition” value was 41.6%.
The same measure, in the same setting: the figure for `NC(=O)c1ccc(I)c([N+](=O)[O-])c1` is -15.4%; for `O=C(C=Cc1ccc(/C=C/C(=O)Nc2ccc(C3=NCCN3)cc2)cc1)Nc1ccc(C2=NCCN2)cc1` it is 27.1%.
For the compound `O=C(O)c1ccc2c(c1)nc(Nc1cccc(Cl)c1)c1ccncc12`, the “activity change, negative = inhibition” value is -5.68%.
With `CC(C)(C)NCC(O)c1ccc(O)c(CO)c1` (stereo not drawn), the Potency result was “inactive”.
For `NCCO`, the “activity change, negative = inhibition” value is 13.5% [at 115 µM].
The same measure, in the same setting: the figure for `Cc1c(C)c2c(c(C)c1OC(=O)c1cccnc1)CC[C@@](C)(CCC[C@H](C)CCC[C@H](C)CCCC(C)C)O2` is 3.41%; for `CC(C)(C)C(=O)Oc1ccc2c(c1)nc(NC(=O)c1cccc([N+](=O)[O-])c1)n2CCCO` it is -6.53%; for `Cc1cc(-c2ccccc2)nnc1NCCN1CCOCC1` it is 5.65%.
Regarding `O=C(NC1CCNCC1)c1[nH]ncc1NC(=O)c1c(Cl)cccc1Cl`, the Potency is 1.93 µM (active).
With `OC[C@H](Cc1ccccc1)Nc1nc(Oc2ccc3c(c2)CCC3)nc2c1ncn2Cc1ccc(-c2ccccc2)cc1`, the “activity change, negative = inhibition” value is -19.8%.
The same measure, in the same setting: the figure for `CN(C)c1ccc(N=NS(=O)(=O)O)cc1` is -21.7% [at 115 µM]; for `C[C@H](CN1CCCC1)C(=O)c1ccc(C(F)(F)F)cc1` it is 12.1%.
Same read-out and setting: the figure for `CCOC(=O)[C@@H](N)CCC(=O)N[C@@H](CSCc1ccccc1)C(=O)N[C@@H](C(=O)OCC)c1ccccc1` is -0.108%.
Consider `Cc1c(CN2CCN(C(=O)C(C)C)CC2)sc2c(N3CCOCC3)nc(-c3cnc(N)nc3)nc12`, for which the Potency was 0.217 µM (active).
Regarding `O=C(O)c1ccc2cc(-c3ccc(O)c(C45CC6CC(CC(C6)C4)C5)c3)ccc2c1`, the “activity change, negative = inhibition” value was -1.21%.
